# Results taken from paper PMC4336329 (PLoS ONE, 2015).
# The whole screen tested about 310,000 compounds, of which about 14,000 (4.5%) showed an effect of 50% or more. Effects have a minus sign here. Many of the other results were omitted from the sample, so strong results are more common in it than they were.
# Target: human ether-à-go-go-related gene (hERG) potassium channel (human, UniProt Q12809)
# Experiment: primary screen, population patch clamp on CHO cells stably expressing hERG; higher = less effect of the substance
# 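Also: peak tail current of the secondary pulse compared with the same well before compound.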
# human ether-à-go-go-related gene (hERG) potassium channel, sequence (Q12809 whole entry, looked up): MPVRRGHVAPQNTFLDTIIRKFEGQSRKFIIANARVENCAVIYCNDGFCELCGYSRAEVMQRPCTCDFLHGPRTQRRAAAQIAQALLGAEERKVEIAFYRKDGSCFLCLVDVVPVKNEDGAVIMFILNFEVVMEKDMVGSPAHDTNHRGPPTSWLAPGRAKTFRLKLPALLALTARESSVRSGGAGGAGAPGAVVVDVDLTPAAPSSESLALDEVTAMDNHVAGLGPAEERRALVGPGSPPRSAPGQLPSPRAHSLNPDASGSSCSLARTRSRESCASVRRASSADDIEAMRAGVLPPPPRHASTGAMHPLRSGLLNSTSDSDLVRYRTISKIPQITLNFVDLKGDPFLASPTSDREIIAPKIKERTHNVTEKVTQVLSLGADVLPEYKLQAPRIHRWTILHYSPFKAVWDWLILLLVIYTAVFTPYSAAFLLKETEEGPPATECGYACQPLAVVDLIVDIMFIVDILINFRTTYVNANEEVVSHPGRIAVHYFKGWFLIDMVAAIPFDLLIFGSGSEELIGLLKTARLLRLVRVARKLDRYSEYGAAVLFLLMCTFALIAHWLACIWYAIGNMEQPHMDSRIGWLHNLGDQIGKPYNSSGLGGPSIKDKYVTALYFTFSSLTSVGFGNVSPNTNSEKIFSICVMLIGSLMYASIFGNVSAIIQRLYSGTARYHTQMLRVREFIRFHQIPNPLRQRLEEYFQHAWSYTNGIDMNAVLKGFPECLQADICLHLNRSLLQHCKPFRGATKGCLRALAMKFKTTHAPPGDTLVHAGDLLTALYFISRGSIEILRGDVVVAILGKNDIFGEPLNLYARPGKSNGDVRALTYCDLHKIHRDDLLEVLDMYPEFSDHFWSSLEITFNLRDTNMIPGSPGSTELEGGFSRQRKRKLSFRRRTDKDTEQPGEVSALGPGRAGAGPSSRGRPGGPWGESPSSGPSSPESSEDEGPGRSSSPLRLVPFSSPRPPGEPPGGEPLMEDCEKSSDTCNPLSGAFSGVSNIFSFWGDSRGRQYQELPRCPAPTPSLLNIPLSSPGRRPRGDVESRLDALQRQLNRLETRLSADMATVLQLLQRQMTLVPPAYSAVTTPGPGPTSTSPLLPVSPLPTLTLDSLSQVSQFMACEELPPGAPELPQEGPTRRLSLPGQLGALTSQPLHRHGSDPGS
row,Structure (SMILES),"hERG current change (%, negative = inhibition) at 10uM"
1,Cc1ccc(S(=O)(=O)NNC(=O)C2CCCCC2)cc1,9.57%
2,CCCc1cc(NCCCO)n2c(nc3ccccc32)c1C#N,-16.6%
3,CCSCCOC(=O)C1=C(C)N(C)C(=O)NC1c1ccc2c(c1)OCO2 (centres unmarked),5.29%
4,O=C(NCCCN1CCC(Cc2ccccc2)CC1)C1CCN(S(=O)(=O)N2CCC3(CC2)OCCO3)CC1,-42.7%
5,O=C(Nc1nc2ccccc2n1CCN1CCCCC1)c1ccco1,-54.8%
6,Cc1ccc(C)c(N(CC(=O)NN=C2CCCCCCC2)S(C)(=O)=O)c1,-5.63%
7,COc1cc(S(=O)(=O)NCc2ccc3c(c2)OCO3)ccc1Cl,-26.1%
8,COc1ccc(CCC(=O)N2CC(C)OC(C)C2)cc1 (centres unmarked),5.02%
9,COc1cc(CN2CCN(c3ccccc3F)CC2)cc(OC)c1O,-26.4%
10,COc1cc2c(cc1OC)C1=C(C#N)CCC(=O)N1CC2,5.55%
11,CCCCc1ccc(NC(=O)N2CCN(c3cc(C)nc4ccccc34)CC2)c(C)c1,-61.6%
12,CC(=C1C(=O)c2ccccc2C1=O)N1CCN(CCN=CC2=C(O)CC(C)(C)CC2=O)CC1,-42.3%
13,O=[N+]([O-])c1cccc(CSC2=NCCN2S(=O)(=O)c2ccccc2)c1,-6.78%
14,COc1ccccc1-c1cc(C(=O)Nc2cc(C)nn2-c2ccccc2)no1,17%
15,O=S(=O)(c1ccccc1)N1CCN(Cc2cccc(Cl)c2)CC1,-18.1%
16,COc1cccc(C(=O)Nc2cccc(-c3nnc(-c4ccco4)o3)c2)c1,-51.4%
17,FC(F)Oc1ccc(-n2cc(-c3ccccc3)[n+]3c2CCCCC3)cc1.[Br-],-55.6%
18,Cc1nnc(C)c2c(C)n(C(C)c3ccccc3)c(C)c12 (centres unmarked),-20.7%
19,Clc1ccc(SCCN2CCNCC2)cc1.O=C(O)C(=O)O,-5.25%
20,COc1ccccc1CN1CCN(C(CC(C)C)c2nnnn2Cc2cccs2)CC1.Cl (centres unmarked),-57.9%
21,COC(=O)c1ccc(NC(=O)C[n+]2ccccc2C)cc1.[Cl-],10.1%
22,Cc1cccnc1NC(=O)c1ccc(Cl)c(S(=O)(=O)N2CCCCC2)c1,-21.7%

row,Structure (SMILES),"hERG current change (%, negative = inhibition) at 10uM"
1,Cc1c(NC(=O)CN2CCN(c3ccccc3)CC2)c(=O)n(-c2ccccc2)n1C,9.86%
2,COc1cc(C(CCN2CCOCC2)c2c(OC)cc(OC)c3c(C)cc(=O)oc23)cc(OC)c1OC (centres unmarked),-79.3%
3,CC(=O)c1ccc(OCc2cc(C(=O)NC3CCCCC3)no2)cc1,5.17%
4,CCn1ncc(Cl)c1C(=O)Nc1ccc2c(c1)CCC2,3.85%
5,CCN1CCN(S(=O)(=O)c2ccc(Cl)c(C(=O)N(C)CCOc3ccc(Cl)cc3)c2)CC1,-52.8%
6,Cc1cccc(C)c1NC(=O)CN(C)C(=O)c1ccc(-c2cccc(C(F)(F)F)c2)o1,-12.5%
7,CN1CCN(C(=O)CCN2C(=O)/C(=C/c3cccc(Br)c3)SC2=S)CC1,11.4%
8,COC(C(=O)Nc1ccnn1C1CCN(Cc2cnn(C(C)C)c2)CC1)c1ccccc1 (centres unmarked),-2.06%
9,O=C(CSc1nnc(-c2ccc(F)cc2)o1)N1CCN(C(=O)c2ccco2)CC1,-38.4%
10,C=CCN=C1N[C@@H](c2ccccc2)C(C(=O)OC)=C(C)N1CC,1.27%
11,Brc1ccc(-c2csc(Nc3nc(-c4ccc(Br)cc4)cs3)n2)cc1,15%
12,CCOC(=O)c1c(N)n(Cc2ccco2)c2nc3ccccc3nc12,-61.9%
13,CCc1ccc(CN(C)C(=O)C2CCC(=O)N(Cc3cccc(OC)c3)C2)nc1 (centres unmarked),-18.8%
14,COc1ccc(CCCC(=O)N/N=C\c2cccs2)cc1,27.2%
15,COc1ccc(C(=S)N2CCN(c3cccc(Cl)c3)CC2)c(OC)c1,3.25%
16,Cn1c(=O)c(-c2cc(Br)ccc2N)nc2ccccc21,-29.3%
17,Cc1ccc([N+](=O)[O-])c(OCCCN2CCCCCC2)c1.O=C(O)C(=O)O,-58.6%
18,COc1ccc(NC(=O)CSc2nc(=O)n(CCN(C)C)c3c2CCCC3)cc1OC,-11.5%
19,CCOC(=O)C1CCN(C(=O)COc2cc(C)c(Br)cc2C)CC1,-54.7%
20,NS(=O)(=O)c1ccc(NCc2ccccc2OCc2ccc(F)cc2)cc1,-17%
21,CN(C(=O)CS(=O)(=O)c1cn(CC(=O)N2CCOCC2)c2ccccc12)c1ccccc1,0.304%
22,CCc1cc(=O)oc2c(CNC(Cc3ccccc3)C(=O)O)c(O)ccc12 (centres unmarked),9.3%
